SMILES strings stand for the structures. Among all 310,000 compounds or so, about 14,000 (4.5%) showed an effect of 50% or more. Effects have a minus sign here. What follows is part of a selection rich in strong results, with near analogues and random picks from the rest.
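Note: peak tail current of the secondary pulse compared with the same well before compound.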

For the assay, the target named is human ether-à-go-go-related gene (hERG) potassium channel (human, UniProt Q12809). Nature of the assay: primary screen, population patch clamp on CHO cells stably expressing hERG; higher = less effect of the substance.
human ether-à-go-go-related gene (hERG) potassium channel, sequence (Q12809 whole entry, looked up): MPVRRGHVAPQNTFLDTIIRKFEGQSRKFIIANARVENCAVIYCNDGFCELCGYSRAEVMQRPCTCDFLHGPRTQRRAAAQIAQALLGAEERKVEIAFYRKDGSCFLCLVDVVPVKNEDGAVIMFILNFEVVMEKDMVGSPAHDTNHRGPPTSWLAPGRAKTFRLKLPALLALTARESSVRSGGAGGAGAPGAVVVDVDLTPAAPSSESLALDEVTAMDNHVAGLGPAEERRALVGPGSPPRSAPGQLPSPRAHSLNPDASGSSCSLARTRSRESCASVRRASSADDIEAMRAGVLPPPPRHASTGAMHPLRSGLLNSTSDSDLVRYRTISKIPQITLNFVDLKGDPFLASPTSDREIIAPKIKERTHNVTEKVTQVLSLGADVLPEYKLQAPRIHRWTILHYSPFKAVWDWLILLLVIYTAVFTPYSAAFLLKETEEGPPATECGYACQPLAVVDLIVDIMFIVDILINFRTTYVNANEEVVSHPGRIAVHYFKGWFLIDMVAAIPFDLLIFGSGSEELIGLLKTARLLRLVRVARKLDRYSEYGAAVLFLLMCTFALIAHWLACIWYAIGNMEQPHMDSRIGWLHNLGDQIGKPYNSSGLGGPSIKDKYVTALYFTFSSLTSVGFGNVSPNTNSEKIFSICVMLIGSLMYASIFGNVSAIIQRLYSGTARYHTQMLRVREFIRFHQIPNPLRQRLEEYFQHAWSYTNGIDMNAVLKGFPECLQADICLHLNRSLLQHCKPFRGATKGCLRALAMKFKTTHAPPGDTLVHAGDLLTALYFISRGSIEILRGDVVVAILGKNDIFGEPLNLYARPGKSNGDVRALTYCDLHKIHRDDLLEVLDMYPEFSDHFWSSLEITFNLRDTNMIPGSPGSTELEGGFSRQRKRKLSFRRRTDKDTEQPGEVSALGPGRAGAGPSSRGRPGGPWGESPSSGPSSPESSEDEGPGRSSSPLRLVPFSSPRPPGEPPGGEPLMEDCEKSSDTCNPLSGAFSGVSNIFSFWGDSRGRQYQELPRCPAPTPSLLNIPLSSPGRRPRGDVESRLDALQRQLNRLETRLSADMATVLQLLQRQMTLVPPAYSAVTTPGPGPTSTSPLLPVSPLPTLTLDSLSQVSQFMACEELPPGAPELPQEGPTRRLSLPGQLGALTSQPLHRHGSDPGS
`CCOC(=O)C1=C(COC(=O)COc2ccc(C(=O)CC)cc2)NC(=O)NC1C` (centres unmarked): the “hERG current change (%, negative = inhibition) at 10uM” value came out at -25.5%.

Consider `O=c1c(-c2nnc(SCc3ccc(Cl)cc3)o2)cccn1Cc1ccccc1`, for which the “hERG current change (%, negative = inhibition) at 10uM” value stood at -46.2%.

For `CN(C)Cc1ccccc1Sc1ccccc1Br`, the “hERG current change (%, negative = inhibition) at 10uM” value was -36.5%.

As to `Br.C=CCN1CCc2c(cc(O)c(O)c2Cl)C(c2ccccc2)C1` (centres unmarked), the “hERG current change (%, negative = inhibition) at 10uM” value is -41%.

Consider `COc1ccc(CN2CCCC(C(=O)c3ccc(Cl)cc3)C2)cc1Cn1cccn1` (centres unmarked), for which the “hERG current change (%, negative = inhibition) at 10uM” value is on record as -83.9%.

`CC(=O)OC1N=C(c2ccccc2)c2cc(Br)ccc2NC1=O` (centres unmarked): the “hERG current change (%, negative = inhibition) at 10uM” value was determined as -10.2%.

Turning to `CCN(CC)C(=O)/C(=C\c1ccc(Br)cc1)NC(=O)c1ccccc1OC`, the “hERG current change (%, negative = inhibition) at 10uM” value is given as -27.3%.

In the case of `CN(Cc1cccc(Cl)c1)C(=O)C1CCN(C(=O)Nc2ccccc2)CC1`, the “hERG current change (%, negative = inhibition) at 10uM” value was -55.9%.

On to `O=C(Nc1ccc(C(=O)O)cc1)/C(=C\c1ccc2c(c1)OCO2)NC(=O)c1ccc(Br)cc1`, for which the “hERG current change (%, negative = inhibition) at 10uM” value amounted to 5.36%.

For `COC(=O)c1ccccc1NC(=O)Cn1nc2n(C)c3ccccc3n2c(=O)c1=O`, the “hERG current change (%, negative = inhibition) at 10uM” value was -3.54%.

Consider `CC(=O)c1cccc(NC(=O)CN(C)Cc2ccc(OC(F)F)cc2)c1`, for which the “hERG current change (%, negative = inhibition) at 10uM” value is -55%.

`COc1ccc(OC)c(-n2cnc3cc(C(=O)O)ccc32)c1`: the “hERG current change (%, negative = inhibition) at 10uM” value stood at 3.06%.

Regarding `C/C(CCc1ccc2c(c1)OCO2)=N\NC(=S)NC(C)C`, the “hERG current change (%, negative = inhibition) at 10uM” value is reported as -59.4%.

On to `COc1cc(OC)c2c(-c3ccccc3)cc(=O)oc2c1C(CCN1CCCC1)c1ccc2c(c1)OCO2` (centres unmarked), for which the “hERG current change (%, negative = inhibition) at 10uM” value is given as -46.9%.

On to `O=C(NCC(c1ccco1)N1CCCC1)c1ccccc1Sc1ccc(C(F)(F)F)cc1[N+](=O)[O-]` (centres unmarked), for which the “hERG current change (%, negative = inhibition) at 10uM” value was -55.4%.

As for `Cc1ccc2nc3c(c(C(=O)OC4CCOC4=O)c2c1)CCCC3` (centres unmarked), the “hERG current change (%, negative = inhibition) at 10uM” value is given as -0.191%.

`c1ccc(C2=Nn3c(nnc3-c3cc(-c4ccccc4)n[nH]3)SC2)cc1`: the “hERG current change (%, negative = inhibition) at 10uM” value amounted to 6.46%.

On to `CCn1c(SCC(=O)NC2CCCC2)nnc1-c1cccnc1`, for which the “hERG current change (%, negative = inhibition) at 10uM” value was determined as 5.55%.

As for `Cc1ccc(NC(=O)/C(=C\c2ccc([N+](=O)[O-])cc2)NC(=O)c2ccccc2)cc1`, the “hERG current change (%, negative = inhibition) at 10uM” value is on record as -38.6%.

As for `Cc1ccc(NC(=O)C(=O)NCCN2CCN(S(C)(=O)=O)CC2)cc1C`, the “hERG current change (%, negative = inhibition) at 10uM” value is 0.0768%.

Regarding `CC(=O)Nc1nc(C)c(CCCOc2ccc([N+](=O)[O-])cc2)c(=O)[nH]1`, the “hERG current change (%, negative = inhibition) at 10uM” value is reported as 0.762%.

Regarding `O=C(CN1CCN(c2ccccn2)CC1)Nc1ccc(OCc2ccccc2)cc1`, the “hERG current change (%, negative = inhibition) at 10uM” value is -45.3%.

Consider `CCOC(=O)C1(CC2CC2)CCN(Cc2ccc(C(=O)OC)cc2)CC1`, for which the “hERG current change (%, negative = inhibition) at 10uM” value was -57%.

Turning to `CCCc1nn(C)c2c(=O)[nH]c(-c3cc(S(=O)(=O)Nc4ccc(NC(C)=O)cc4)ccc3OCC)nc12`, the “hERG current change (%, negative = inhibition) at 10uM” value is -21.2%.

Consider `CC(C)CNS(=O)(=O)c1ccc(OCC(=O)NCc2ccco2)cc1`, for which the “hERG current change (%, negative = inhibition) at 10uM” value was determined as -11.6%.

Turning to `COc1ccc(CNCCC(c2ccc(F)cc2)c2ccc(OC)cc2)cc1` (centres unmarked), the “hERG current change (%, negative = inhibition) at 10uM” value is recorded as -82.3%.

As to `COc1ccc(CC(=O)Nc2cc(C)ccn2)cc1`, the “hERG current change (%, negative = inhibition) at 10uM” value is recorded as 6.87%.

Regarding `O=C1C=C(c2ccc3[nH]ccc3c2)CCC1`, the “hERG current change (%, negative = inhibition) at 10uM” value was 16.3%.

Take `O=C(Cn1cnc2ccccc21)OCC(=O)N1CCCc2ccccc21`: the “hERG current change (%, negative = inhibition) at 10uM” value came out at 8.8%.

With `Cc1cccc(-c2ccc(NC(=O)C3CCN(CC4CC4)CC3)cc2)c1`, the “hERG current change (%, negative = inhibition) at 10uM” value is reported as -70.9%.

As for `COc1ccc(Cl)cc1NC(=O)CSc1nnc(C)c(=O)n1N`, the “hERG current change (%, negative = inhibition) at 10uM” value was found to be 2.48%.

On to `Cc1ccc(CNC(=O)C23CN(Cc4ccccc4)CC2C(c2ccc([N+](=O)[O-])cc2)=NO3)o1` (centres unmarked), for which the “hERG current change (%, negative = inhibition) at 10uM” value is -49.6%.

For `OCC[C@H]1C[C@H](O)[C@@H](O)[C@]2(CCc3ccccc3O2)O1`, the “hERG current change (%, negative = inhibition) at 10uM” value worked out at 6.41%.

`CCOC(=O)c1ccc(NC(=O)NS(=O)(=O)c2ccc(C)cc2)cc1`: the “hERG current change (%, negative = inhibition) at 10uM” value is 10.9%.

As to `CO[C@@]1(NC(=O)C2SC(=C(C(N)=O)C(=O)O)S2)C(=O)N2C(C(=O)O)=C(CSc3nnnn3C)CS[C@@H]21` (some centres unmarked), the “hERG current change (%, negative = inhibition) at 10uM” value was 13.6%.

With `Cc1c(CN2CCCC(C(=O)Nc3cccc(-n4cccn4)c3)C2)cnn1C` (centres unmarked), the “hERG current change (%, negative = inhibition) at 10uM” value came to 7.86%.

As for `O=C(OCC(=O)N1CCN(c2ccccc2)CC1)c1ccc(Cl)cc1[N+](=O)[O-]`, the “hERG current change (%, negative = inhibition) at 10uM” value is -63.6%.

As for `Cc1cccc(OCC(O)CN2CCN(S(=O)(=O)c3ccc(C)cc3C)CC2)c1` (centres unmarked), the “hERG current change (%, negative = inhibition) at 10uM” value came to -17.5%.

`COCCCNC(=O)CNC(=S)N(Cc1ccccc1F)C1CCCCC1`: the “hERG current change (%, negative = inhibition) at 10uM” value is on record as 4.18%.

For the compound `C=CCc1cc(OC)ccc1OCC(O)CN1CCN(c2ccc(OC)cc2)CC1` (centres unmarked), the “hERG current change (%, negative = inhibition) at 10uM” value was -59.7%.

As for `CC(CCc1ccccc1)NC(=O)c1ccccc1Cl` (centres unmarked), the “hERG current change (%, negative = inhibition) at 10uM” value is given as -4.82%.

Regarding `CC(=O)CCc1ccc(Oc2nc(-c3cccnc3)nc3ccccc23)cc1`, the “hERG current change (%, negative = inhibition) at 10uM” value is 5.75%.

Consider `Cc1cccc(N2N=C(C(=O)O)CCC2=O)c1`, for which the “hERG current change (%, negative = inhibition) at 10uM” value is on record as 10.2%.

Take `C=CCn1c(SCC(=O)Nc2sccc2C(N)=O)nc2sc(CC)cc2c1=O`: the “hERG current change (%, negative = inhibition) at 10uM” value is listed as -1.95%.

Turning to `COc1ccc([C@@H]2[C@@H]3C(=O)N(C(C)(C)C)C(=O)[C@@H]3[C@]3(Cc4ccccc4)C(=O)N(c4ccc(C)cc4)C(=O)N23)cc1`, the “hERG current change (%, negative = inhibition) at 10uM” value was 2.04%.

Take `Cc1ccc(-n2nc3c(=O)n(CCCC(=O)NCCN4CCN(C)CC4)nc(C)c3c2C)cc1`: the “hERG current change (%, negative = inhibition) at 10uM” value is 16.8%.

On to `COc1ccc(CC(=O)NCc2nnc(SCC(=O)Nc3nccs3)n2C)cc1`, for which the “hERG current change (%, negative = inhibition) at 10uM” value is 17.3%.

For `COc1ccccc1NC(=O)C[n+]1ccccc1C.[Cl-]`, the “hERG current change (%, negative = inhibition) at 10uM” value is given as 15.3%.

Take `C(=N\Nc1nc(-c2ccccc2)cs1)/c1ccncc1`: the “hERG current change (%, negative = inhibition) at 10uM” value is reported as -50.5%.

Consider `CN(C)c1ccc(CNC(=O)CN(C)S(=O)(=O)c2ccc3c(c2)c(=O)n(C)c(=O)n3C)cc1`, for which the “hERG current change (%, negative = inhibition) at 10uM” value is 9.67%.

As for `O=C(C[n+]1cc(-c2ccccc2)n2c1CCCCC2)c1ccc(Br)cc1.[Br-]`, the “hERG current change (%, negative = inhibition) at 10uM” value is recorded as -52.7%.

`Cc1ccc2nc3c(c(N)c2c1)CCN3C.O=C(O)C(=O)O`: the “hERG current change (%, negative = inhibition) at 10uM” value was determined as -33.1%.

Take `Cc1c(-c2cccc(NC(=O)c3ccco3)c2)nc2ncccn12`: the “hERG current change (%, negative = inhibition) at 10uM” value is -13.3%.

Turning to `C=CCn1c(SCC(=O)Nc2ccc(S(N)(=O)=O)cc2)nnc1-c1cnccn1`, the “hERG current change (%, negative = inhibition) at 10uM” value is reported as 13%.

With `O=C(c1cccnc1)N1CCN(c2ccc([N+](=O)[O-])cc2Cl)CC1`, the “hERG current change (%, negative = inhibition) at 10uM” value is reported as -65%.

Take `COCCn1nc2cc(C(=O)NCc3cc(C(F)(F)F)cc(C(F)(F)F)c3)ccc2c1OC`: the “hERG current change (%, negative = inhibition) at 10uM” value is given as 21.8%.

For `CC(C)Cn1c(N)c(C(=O)CSc2nnnn2C)c(=O)n(C)c1=O`, the “hERG current change (%, negative = inhibition) at 10uM” value is given as 4.91%.

With `CN1/C(=C\P(=O)(N(C)C)N(C)C)C(C)(C)c2ccccc21`, the “hERG current change (%, negative = inhibition) at 10uM” value is -6.64%.

On to `COc1ccccc1Nc1nc(N)nc(CN2CCOCC2)n1`, for which the “hERG current change (%, negative = inhibition) at 10uM” value was 10.1%.

The values above are taken from publication PMC4336329 (PLoS ONE, 2015).
